# Several values for one entry are separate records, joined by “and”; a condition that tells them apart may be missing. Identical values can stand only once. Records with an inconclusive call do not appear. A call without a number means that no potency is given here. Unmarked numbers belong to inactive results. Activity calls are given as the source filed them. The call rests on the fitted dose curve; in most records, active means well fitted curve in the direction sought with a large enough effect; inconclusive means small, poorly fitted or top-dose-only effect, or another doubt; inactive means no such curve, though single readings can be large; an effect the other way counts as inactive or inconclusive.
# Assays:
# [1] = molecular target: Calcium and integrin-binding protein 1 (Homo sapiens) (UniProt Q99828); assay: Primary qHTS for Identification of Calcium Integrin Binding Protein 1 (CIB1) Competitor (AID 1508620); conditions: CIB1-GST / FITC-alphaIIb peptide fluorescence polarization; series mostly up to 114 µM;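 further: GST tagged CIB1 binding a fluorescein labelled alphaIIb integrin peptide tracer; top concentration of the series differs between compounds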
# In short: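 CIB1-GST (1 uM final) and compound incubated 15 min at room temperature before adding FITC-alphaIIb peptide tracer (100 nM final). Competition for binding read by fluorescence polarization (ex 480, em 540) after another 15 min at room temperature.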
# [2] = Primary qHTS for inhibitors of nuclear receptor binding SET domain protein 2 (NSD2) in an isogenic RCH-ACV NSD2 p.E1099K mutant (9B) (AID 1645876); conditions: RCH-ACV NSD2 E1099K (9B) viability, CellTiter-Glo, 72 h; series mostly up to 44.9 µM; further: nearly all actives have a fitted effect of over 70% in size; further: potency means the concentration at half of the fitted maximal effect
# [3] = Primary qHTS for inhibitors of nuclear receptor binding SET domain protein 2 (NSD2) in an RCH-ACV wild type WT cells (2C) (AID 1645877); conditions: RCH-ACV (leukaemia line) NSD2 WT (2C) viability, CellTiter-Glo, 72 h; series mostly up to 44.9 µM; further: nearly all actives have a fitted effect of over 70% in size; further: potency means the concentration at half of the fitted maximal effect
# Chain of Calcium and integrin-binding protein 1 (Homo sapiens) (Q99828 whole entry, looked up): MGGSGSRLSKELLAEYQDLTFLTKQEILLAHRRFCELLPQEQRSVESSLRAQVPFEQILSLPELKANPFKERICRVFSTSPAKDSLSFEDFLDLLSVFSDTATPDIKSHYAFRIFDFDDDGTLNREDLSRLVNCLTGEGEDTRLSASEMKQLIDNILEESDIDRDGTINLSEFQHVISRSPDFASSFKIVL
structure (smiles),measurement,setting,value
CN1CCN(c2ccc(Nc3cc(-c4cccc(-n5ccc6cc(C7CC7)cc(F)c6c5=O)c4CO)cn(C)c3=O)nc2)CC1,Potency,[1],inactive
same,Potency,[2],20.6 µM (active)
O[C@@](Cc1ncc(CC2(C(F)(F)F)CC2)[nH]1)(c1ccc(-n2cccn2)cc1)C(F)(F)F,Potency,[1],inactive
same,Potency,[2],23 µM (active)
COc1cc(C(=O)O)ccc1NC(=O)C1NC(CC(C)(C)C)C(C#N)(c2ccc(Cl)cc2F)C1c1cccc(Cl)c1F (centres undefined),Potency,[1],inactive
same,Potency,[2],inactive
CC1(C)CCCC2(C)C1C(OC(=O)/C=C/C=C/C=O)C=C1COC(=O)C12O (centres undefined),Potency,[1],inactive
same,Potency,[2],7.09 µM (active)
same,Potency,[3],3.55 µM (active)
CC(C)=CCCC1(C)/C=C/C(OC(=O)C=C(C)C)C(C)(O)/C=C/C(=O)/C(CO)=C\C1 (centres undefined),Potency,[1],inactive
same,Potency,[2],11.2 µM (active)
C/C(=C\Cc1c(O)c(Cl)c(C)c(C=O)c1O)CC/C=C(\C)[C@H]1CC(=O)C(C)(C)O1,Potency,[1],inactive
same,Potency,[2],2.52 µM (active)
Cc1c(F)ccc(C(=O)Nc2cc([N+](=O)[O-])ccc2N2CCN(C)CC2)c1Cl,Potency,[1],inactive
same,Potency,[2],inactive
same,Potency,[3],inactive
CC1(C)CCC2(C(=O)OC3OC(COC4OC(CO)C(O)C(O)C4O)C(O)C(O)C3O)CCC3(C)C(=CCC4C5(C)CCC(OC6OCC(O)C(O)C6O)C(C)(C)C5CCC43C)C2C1O (centres undefined),Potency,[1],inactive
same,"activity change, negative = viability loss",[2],-12.3% [at 9.23 µM]
same,"activity change, negative = cell killing",[3],-18.7% [at 9.23 µM]
Cc1ccc(OC[C@H](O)[C@H](C)NC(C)C)c2c1CCC2,Potency,[1],inactive
same,Potency,[2],inactive
C=C1C(=O)O[C@@H]2C[C@]3(C)[C@@H](CCC(C)O)[C@@H]3C[C@H]12 (some centres undefined),Potency,[1],inactive
same,Potency,[2],18.3 µM (active)
same,Potency,[3],14.5 µM (active)
CCOC(=O)c1csc(Nc2ccc(Cl)cc2)n1,Potency,[1],inactive
same,Potency,[2],18.3 µM (active)
Cn1ncc2cc(-c3cnc(N)c(Cl)c3N3CCC4(CCNC4=O)CC3)ccc21,Potency,[1],inactive
same,Potency,[2],2.05 µM (active) and 3.72 µM (active)
same,Potency,[3],0.0934 µM (active)
COc1c2c(nc3occc13)C(CC=C(C)C)(OC)C(O)CC2 (centres undefined),Potency,[1],inactive
same,Potency,[2],inactive
CC(C)(C)NC(=O)[C@H]1CC[C@H]2[C@@H]3CC[C@H]4NC(=O)CC[C@]4(C)[C@H]3CC[C@]12C,Potency,[1],inactive
same,Potency,[2],inactive
same,Potency,[3],inactive
C=C1/C(=C/C=C2\CCC[C@@]3(C)C2CCC3[C@H](C)/C=C/[C@@H](O)C2CC2)C[C@@H](O)C[C@@H]1O (some centres undefined),Potency,[1],inactive
same,Potency,[2],23 µM (active)
C=C(C)C1CCC2(C(=O)O)CCC3(C)C(CCC4C5(C)C(C=O)C(O)C(C)(C)C5CCC43C)C12 (centres undefined),Potency,[1],inactive
same,Potency,[2],inactive
CCC/C=C/C(=O)O[C@H]1CC(C)(C)CC2[C@@]13[C@H](O)C[C@]1(C)[C@@]2(CCC2[C@@]4(C)CC[C@H](O[C@@H]5O[C@H](C(=O)O)[C@@H](O)[C@H](O[C@@H]6O[C@H](CO)[C@H](O)[C@H](O)[C@H]6O[C@@H]6O[C@@H](C)[C@H](O)[C@@H](O)[C@H]6O[C@@H]6OC[C@](O)(CO)[C@H]6O)[C@H]5O[C@@H]5O[C@H](CO)[C@H](O)[C@H](O)[C@H]5O)C(C)(C)C4CC[C@]21C)O[C@H]3O (some centres undefined),"activity change, negative = inhibition",[1],4.06% [at 12.4 µM]
same,Potency,[2],1.73 µM (active)
Cc1cn(CCN2CCN(c3ccccc3-c3cc(C#N)cc(C(=O)NCCCN4CCCC4)c3)CC2)c2ccccc12,Potency,[1],inactive
same,Potency,[2],6.49 µM (active) and 6.61 µM (active)
same,Potency,[3],5.78 µM (active) and 6.61 µM (active)
COC1=CC(=O)C[C@@H](C)[C@@]12Oc1c(Cl)c(OC)cc(OC)c1C2=O,Potency,[1],inactive
same,Potency,[2],inactive
same,Potency,[3],inactive
NC(=O)c1cnc(N[C@@H]2CCCC[C@@H]2N)nc1Nc1cccc(-n2nccn2)c1,Potency,[1],inactive
same,Potency,[2],1.32 µM (active)
same,Potency,[3],1.32 µM (active)
COc1cc(C(C)=O)c(OC)c2c1OC(C)(C)C=C2,Potency,[1],inactive
same,Potency,[2],inactive
same,Potency,[3],inactive
O=C1COC2(CCN(S(=O)(=O)c3ccc(-c4ccc5cccnc5c4)cc3)CC2)CN1C1CC1,Potency,[1],inactive
same,Potency,[2],inactive
C=CC(C)(O)CC/C=C(/C)COC(=O)C(C)C1CCC(C)(C=C)O1 (centres undefined),Potency,[1],inactive
same,Potency,[2],inactive
CC(C)C[C@H](CO)Nc1nc(S[C@@H](C)c2ccccc2)nc2nc(N)sc12,Potency,[1],inactive
same,Potency,[2],26.3 µM (active)
O=C(NCCCc1ccccc1)c1cccc(-c2cc(O)c3ncccc3c2)c1,Potency,[1],inactive
same,Potency,[2],12.9 µM (active)
same,Potency,[3],3.65 µM (active)
C[C@@H]1O[C@@H](O[C@H]2[C@H](OC(=O)[C@]34CCC(C)(C)C[C@H]3C3=CCC5[C@@]6(C)C[C@H](O)[C@H](O[C@@H]7O[C@H](CO)[C@@H](O)[C@H](O)[C@H]7O)[C@](CO)(C(=O)O)C6CC[C@@]5(C)[C@]3(C)C[C@H]4O)OC[C@H](O)[C@@H]2O)[C@H](O)[C@H](O)[C@H]1O[C@@H]1OC[C@@H](O)[C@H](O[C@@H]2OC[C@](O)(CO)[C@H]2O)[C@H]1O (some centres undefined),"activity change, negative = inhibition",[1],3.47% [at 12.4 µM]
same,Potency,[2],0.772 µM (active)
same,Potency,[3],0.547 µM (active)

# Reference: PubChem BioAssay (NCATS)
